Most compounds without a hit are left out; they make up all but 3.6% or so of the library.
PMP22 txn prim: Cell-based coincidence reporter assay to measure PMP22 gene transcription in S16 Pmp22-F2sN cells - Primary screen; S16 Pmp22-F2sN Schwann cells, FLuc/NLuc coincidence luminescence, 24 h; Potency, µM (series often up to 57.5 µM), most hits filed as inhibitors; 43,000 compounds, 2% hits; active = clear falling dose curves in both reporters; inconclusive = both reporters move, but less clearly or upward; inactive = either reporter flat; the % is the NLuc reporter signal
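Reporter cells (S16 Pmp22-F2sN, 500–1,000 per well) exposed to compounds for 24 h, 37C, 5% CO2; lysis with FLuc read after 10 min, then Stop&Glo and NLuc read after 10 min.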
S16 F2sN tox: Cell viability qHTS assay in S16 Pmp22-F2sN cells; S16 Pmp22-F2sN Schwann cells viability, CellTiter-Glo, 24 h; Potency, µM (doses to about 57.5 µM), actives largely listed as cytotoxic; 43,000 compounds, 0.48% hits; note: nearly all actives have a fitted effect of over 65% in size
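Used to flag compounds lowering reporter output through toxicity, this quantitative HTS measures ATP-based CellTiter-Glo luminescence in S16 Pmp22-F2sN Schwann cells after 24 h compound exposure at 37C.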
mTORC1 inh: Acumen qHTS Assay for Inhibitors of the mTORC1 Signaling Pathway in MEF (Tsc2-/-, p53-/-) Cells: Sytravon | Tsc2-/- p53-/- MEF, phospho-rpS6 immunofluorescence/PI, 24 h | Potency, µM (titrated, usually from 38.3 µM), actives largely listed as inhibitors | 44,000 compounds, 0.78% hits; note: nearly all actives have a fitted effect of over 50% in size
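Immunofluorescence of rpS6 phosphorylation in Tsc2-/-, p53-/- MEFs after 24 h compound exposure, normalized to propidium iodide signal. Activity is expressed as % positive cells, thresholded with 7.5 nM rapamycin.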
HTT promoter inh: Primary qHTS for Identification of Small Molecule Inhibitors of Huntingtin Promoter Activity; HEK293 HTT promoter firefly luciferase reporter, 24 h; Potency, µM (doses to about 57.5 µM), most hits filed as inhibitors; 48,000 compounds, 0.93% hits; AID 1508623, 2021; note: nearly all actives have a fitted effect of over 50% in size
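HEK293 cells carrying firefly luciferase reporters were seeded at 2,500 per well in Opti-MEM and cultured for 24 h. They were then treated with compounds at up to 57.5 uM final for 24 h at 37 degrees C before Dual-Glo luminescence readout.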
HTT-AS act: Primary qHTS for Identification of Small Molecule Activators of Huntingtin-Antisense Promoter Activity; Potency, µM (highest dose often 57.5 µM), hits mostly activators; HEK293 HTT-AS promoter firefly luciferase reporter, 24 h; response scale: percent change from vehicle, -100% = no light; 48,000 compounds, 0.24% hits; AID 1508624, 2021; note: nearly all actives have a fitted effect of over 55% in size
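HEK293 cells carrying firefly luciferase reporters were seeded at 2,500 per well in Opti-MEM and cultured for 24 h. They were then treated with compounds at up to 57.5 uM final for 24 h at 37 degrees C before Dual-Glo luminescence readout.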
OvCa metastasis: Primary qHTS assay for Inhibitors of ovarian cancer metastasis using an organotypic tumor microenvironment (TME) model. SKOV3ip1-GFP adhesion/invasion on 3D omental model, fluorescence. Potency, µM (series often up to 45.8 µM), hits mostly inhibitors. 46,000 compounds, 0.1% hits; note: nearly all actives have a fitted effect of over 65% in size
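A 3D layer of primary human omental fibroblasts, mesothelial cells, fibronectin and collagen I, grown 48 hr, received SKOV3ip1-GFP cells in serum-free medium plus compounds at 0.36-46 umol/L. After 2 hr RT and 16 hr 37 C, fixed adherent GFP cells were counted; normalized to DMSO and tomatine.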
NLuc sat counter: Biochemical NLuc saturation counterscreen for small molecule modulators of PMP22 gene expression - Nano-Glo assay. shares compounds with PMP22 txn prim. Secreted NLuc enzyme (filtered S16 cell medium), Nano-Glo luminescence. Potency, µM (doses to about 57.5 µM), usual class: inhibitors. 690 compounds, 4% hits
NLuc Km counter: Biochemical coelenterazine-based NLuc counterscreen for small molecule modulators of PMP22 gene expression - Km assay; 690 compounds, 5% hits; shares compounds with PMP22 txn prim; secreted NLuc enzyme, coelenterazine luminescence, Km conditions; Potency, µM (series often up to 57.5 µM), hits mostly inhibitors; AID 1508639, 2021
FLuc counter: Biochemical FLuc counterscreen for small molecule modulators of PMP22 gene expression; Potency, µM (top dose mostly 57.5 µM), actives largely listed as inhibitors; AID 1508640, 2021; 690 tested, under 10 active; shares compounds with PMP22 txn prim; purified P. pyralis FLuc, luminescence, 10 min
Target sequence (P08659 whole entry, looked up): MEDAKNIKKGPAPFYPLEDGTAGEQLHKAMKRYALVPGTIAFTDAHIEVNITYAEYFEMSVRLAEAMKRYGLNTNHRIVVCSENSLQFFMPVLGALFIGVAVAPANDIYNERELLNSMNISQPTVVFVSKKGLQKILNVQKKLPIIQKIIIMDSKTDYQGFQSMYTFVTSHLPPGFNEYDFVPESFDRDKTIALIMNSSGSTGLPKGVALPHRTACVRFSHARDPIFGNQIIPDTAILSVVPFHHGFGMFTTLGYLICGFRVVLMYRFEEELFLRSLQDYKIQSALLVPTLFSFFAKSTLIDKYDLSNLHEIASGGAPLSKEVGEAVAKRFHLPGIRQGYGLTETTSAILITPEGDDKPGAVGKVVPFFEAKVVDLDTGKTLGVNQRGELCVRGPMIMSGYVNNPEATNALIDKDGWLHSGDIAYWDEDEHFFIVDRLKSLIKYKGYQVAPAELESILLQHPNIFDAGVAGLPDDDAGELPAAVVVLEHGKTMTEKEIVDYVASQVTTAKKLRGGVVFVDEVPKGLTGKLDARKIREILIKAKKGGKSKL
S16 viab conf: Cell viability qHTS assay in S16 Pmp22-F2sN cells - Confirmatory screen; shares compounds with PMP22 txn prim; S16 Schwann cells viability, CellTiter-Glo ATP luminescence, 24 h; Potency, µM (titrated, usually from 57.5 µM), most hits filed as cytotoxic; 690 compounds, 7% hits; AID 1508641, 2021
PMP22 txn cnf: Cell-based coincidence reporter assay to measure PMP22 gene transcription in S16 Pmp22-F2sN cells - Confirmatory screen; shares compounds with PMP22 txn prim; S16 Schwann cells Pmp22-F2sN, dual luciferase, 24 h; Potency, µM (titrated, usually from 57.5 µM), hits mostly inhibitors; 690 compounds, 22% hits; AID 1508646, 2021; active = clear falling dose curves in both reporters; inconclusive = both reporters move, but less clearly or upward; inactive = either reporter flat; the % is the FLuc reporter signal
A number is an active result; [ ] = another dose, or the depositor's remark. Unless noted, calls come from the whole dose curve; as a rule, active = well fitted curve in the direction sought with a large enough effect; inconclusive = small, poorly fitted or top-dose-only effect, or another doubt; inactive = no such curve, though single readings can be large; an effect the other way counts as inactive or inconclusive.

COc1ccc(C)cc1NC(=O)Cn1c(=O)cc(C)c2c(C)nn(C)c21 was read as PMP22 txn prim 7.6µM, S16 F2sN tox inactive, mTORC1 inh inactive, HTT promoter inh 2µM, HTT-AS act inactive, OvCa metastasis inactive, NLuc sat counter inactive, NLuc Km counter inactive, FLuc counter inactive, S16 viab conf inactive and PMP22 txn cnf inconclusive.
Screening O=C(NCCSc1c[nH]c2ccccc12)c1ccc(Cl)cc1 returned PMP22 txn prim inactive, S16 F2sN tox inactive, mTORC1 inh inactive, HTT promoter inh inactive, HTT-AS act inactive and OvCa metastasis inactive.
For COc1ccc(C)cc1NC(=O)c1nnn(CC(=O)Nc2c(C)cccc2C)c1N the results were PMP22 txn prim 9.2µM, S16 F2sN tox inactive, mTORC1 inh inactive, HTT promoter inh inactive, HTT-AS act inactive, OvCa metastasis inactive, NLuc sat counter inactive, NLuc Km counter inactive, FLuc counter inactive, S16 viab conf inconclusive and PMP22 txn cnf inconclusive.
Screening CC(C)c1ccc(S(=O)(=O)c2cnc(SCC(=O)Nc3ccc(F)cc3F)nc2N)cc1 returned PMP22 txn prim inconclusive, S16 F2sN tox inactive, mTORC1 inh inactive, HTT promoter inh inconclusive, HTT-AS act inactive and OvCa metastasis inactive.
For Cc1cccc(NC(=O)Cn2c(=O)c3cccn3c3ccccc32)c1C the results were PMP22 txn prim inconclusive, S16 F2sN tox inactive, mTORC1 inh inconclusive, HTT promoter inh inactive, HTT-AS act inactive, OvCa metastasis inactive, NLuc sat counter inactive, NLuc Km counter inactive, FLuc counter inactive, S16 viab conf inactive and PMP22 txn cnf inactive.
For Cc1cn2c(-c3cn[nH]c3)cnc2c(Nc2ccc(C(=O)N3CCNCC3)cc2F)n1 the results were HTT promoter inh inconclusive, HTT-AS act inactive and OvCa metastasis inactive.
For Cc1cc(C)cc(-n2c(SCC(=O)Nc3nnc(C)s3)nc3c([nH]c4ccccc43)c2=O)c1 the results were PMP22 txn prim 16µM, S16 F2sN tox inactive, mTORC1 inh inactive, HTT promoter inh inactive, HTT-AS act inactive, OvCa metastasis inactive, NLuc sat counter inconclusive, NLuc Km counter inconclusive, FLuc counter inactive, S16 viab conf inactive and PMP22 txn cnf inconclusive.
